Compounds without any hit were thinned out: in the full panel of roughly 83,000, 20% have a hit.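 Negative percent growth values reflect cell death: -40 means 40% of the cells present at the start died, and -100 means all died.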
Key:
Assay in all cases: NCI-60 one-dose screen, 48 h (100 = growth as untreated, 0 = no growth, -100 = all killed)
Settings in all cases: 10 µM unless noted; active means growth percent below 10; inactive means the rest
T-47D breast = system: T-47D breast
BT-549 breast = system: BT-549 breast
MDA-MB-435 melanoma = system: MDA-MB-435 melanoma
SW-620 colon = system: SW-620 colon
MCF7 breast = system: MCF7 breast
HCT-116 colon = system: HCT-116 colon
HCC-2998 colon = system: HCC-2998 colon
KM12 colon = system: KM12 colon

Measured: growth

C=CCc1nc2ccccc2s1
inactive: T-47D breast 75.5% | BT-549 breast 101% | MDA-MB-435 melanoma 116% | SW-620 colon 98.9% | MCF7 breast 40.6% | HCT-116 colon 104% | HCC-2998 colon 114% | KM12 colon 107%

CCCCN(CC)CC(CC)Nc1cc(OC)cc2cccnc12 (configuration not stated)
inactive: T-47D breast 110% | BT-549 breast 110% | MDA-MB-435 melanoma 102% | SW-620 colon 108% | MCF7 breast 98.5% | HCT-116 colon 105% | KM12 colon 107%

CCN(CC)CCCNCc1cc(-c2ccccc2)nc2ccccc12
inactive: T-47D breast 53.4% | BT-549 breast 75.9% | MDA-MB-435 melanoma 53.3% | SW-620 colon 24.2% | MCF7 breast 35.7% | HCC-2998 colon 101% | KM12 colon 82.6%

Nc1ccc(NC(=O)c2ccccc2)c2c1C(=O)c1ccccc1C2=O
inactive: T-47D breast 107% | BT-549 breast 101% | MDA-MB-435 melanoma 98.2% | SW-620 colon 98.3% | MCF7 breast 81.6% | HCT-116 colon 101% | KM12 colon 96%

CCC(Br)(CC)C(=O)c1ccc(OCC(=O)O)c(Cl)c1Cl
inactive: T-47D breast 112% | BT-549 breast 79.1% | MDA-MB-435 melanoma 101% | SW-620 colon 112% | MCF7 breast 92.8% | HCT-116 colon 102% | HCC-2998 colon 91.5% | KM12 colon 103%

Reference: PubChem BioAssay (NCI)
